Values joined by “and” are separate entries in the source; they are usually repeats but may differ in a detail not shown here. Identical values can stand only once. Active and inactive are the calls of the source. Unless noted, no stated cut-off is given here; in the data, active means inhibition above about 80%; inactive means the rest.
Experiment: growth inhibition, single agents and combos, LFS_MB_1R, cell-based, cisplatin or BGB combos, synergistic combos for chromothripsis tumors (AID 1671452);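 further: cells exposed for 96 hours before readout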
Conditions: LFS_MB_1R medulloblastoma cells, measured here: combination with cisplatin, at 5 µM, stronger effect = higher value
With `O=c1[nH]cc(F)c(=O)[nH]1` the inhibition was -15.5%.
With `CCCCCCNC(=O)n1cc(F)c(=O)[nH]c1=O` the inhibition was -40% and -9.49%.
In the case of `Cn1cnc([N+](=O)[O-])c1Sc1ncnc2nc[nH]c12`, the inhibition is reported as 10.1% and -28.7%.
With `CCn1cc(C(=O)O)c(=O)c2cc(F)c(N3CCN(C)CC3)cc21` the inhibition was -52.8% and 11.3%.

Experiment: growth inhibition, single agents and combos, HTB85, cell-based, BGB or cisplatin IC20 combos, synergistic combos for chromothripsis tumors (AID 1671453);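 further: cells exposed for 96 hours before readout; 0% = vehicle DMSO and 100% = high DMSO killing control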
Conditions: HTB85 osteosarcoma cells, drug combinations, at 0.5 µM, stronger effect = higher value
For `O=c1[nH]cc(F)c(=O)[nH]1`, the inhibition was -17.6% (inactive).
With `CCCCCCNC(=O)n1cc(F)c(=O)[nH]c1=O` the inhibition was -3.88% (inactive) and -24.5% (inactive).
With `Cn1cnc([N+](=O)[O-])c1Sc1ncnc2nc[nH]c12` the inhibition was -24.4% (inactive) and -11% (inactive).
For `CCn1cc(C(=O)O)c(=O)c2cc(F)c(N3CCN(C)CC3)cc21`, the inhibition was -24.6% (inactive) and 0.8% (inactive).

Same assay, conditions: HTB85 osteosarcoma cells, drug combinations, measured here: with BGB IC20, at 0.5 µM, stronger effect = higher value
`O=c1[nH]cc(F)c(=O)[nH]1` gave an inhibition of -36.1%.
With `CCCCCCNC(=O)n1cc(F)c(=O)[nH]c1=O` the inhibition was -6.6% and -67.2%.
In the case of `Cn1cnc([N+](=O)[O-])c1Sc1ncnc2nc[nH]c12`, the inhibition is reported as -62.4% and -24%.
In the case of `CCn1cc(C(=O)O)c(=O)c2cc(F)c(N3CCN(C)CC3)cc21`, the inhibition is reported as -39.2% and 13.3%.

Same assay, conditions: HTB85 osteosarcoma cells, drug combinations, measured here: with BGB IC20, at 5 µM, stronger effect = higher value
Compound `O=c1[nH]cc(F)c(=O)[nH]1` has an inhibition of 17.5%.
In the case of `CCCCCCNC(=O)n1cc(F)c(=O)[nH]c1=O`, the inhibition is reported as 21% and 3.85%.
With `Cn1cnc([N+](=O)[O-])c1Sc1ncnc2nc[nH]c12` the inhibition was -10.9% and -18.4%.
For `CCn1cc(C(=O)O)c(=O)c2cc(F)c(N3CCN(C)CC3)cc21`, the inhibition was -22.1% and 10.1%.

Same assay, conditions: HTB85 osteosarcoma cells, drug combinations, measured here: with cisplatin IC20, at 0.5 µM, stronger effect = higher value
`O=c1[nH]cc(F)c(=O)[nH]1` showed an inhibition of -12.5%.
For `CCCCCCNC(=O)n1cc(F)c(=O)[nH]c1=O`, the inhibition was -9.7% and -6.78%.
In the case of `Cn1cnc([N+](=O)[O-])c1Sc1ncnc2nc[nH]c12`, the inhibition is reported as -12.7% and 1.06%.
For `CCn1cc(C(=O)O)c(=O)c2cc(F)c(N3CCN(C)CC3)cc21`, the inhibition was -19.7% and -20.6%.

Same assay, conditions: HTB85 osteosarcoma cells, drug combinations, measured here: with cisplatin IC20, at 5 µM, stronger effect = higher value
`O=c1[nH]cc(F)c(=O)[nH]1` gave an inhibition of 22.8%.
For `CCCCCCNC(=O)n1cc(F)c(=O)[nH]c1=O`, the inhibition was 9.85% and 21%.
With `Cn1cnc([N+](=O)[O-])c1Sc1ncnc2nc[nH]c12` the inhibition was 8.32% and 19.5%.
With `CCn1cc(C(=O)O)c(=O)c2cc(F)c(N3CCN(C)CC3)cc21` the inhibition was -28.4% and -20.4%.

Same assay, conditions: HTB85 osteosarcoma cells, drug combinations, single agent, at 5 µM, stronger effect = higher value
Work on `O=c1[nH]cc(F)c(=O)[nH]1` yielded an inhibition of 21.8%.
In the case of `CCCCCCNC(=O)n1cc(F)c(=O)[nH]c1=O`, the inhibition is reported as 31.6% and 31.5%.
For `Cn1cnc([N+](=O)[O-])c1Sc1ncnc2nc[nH]c12`, the inhibition was 11% and -0.274%.
For `CCn1cc(C(=O)O)c(=O)c2cc(F)c(N3CCN(C)CC3)cc21`, the inhibition was -27.1% and 2.1%.

Experiment: growth inhibition, single agents and combos, CRL2098, cell-based, BGB or cisplatin IC20 combos, synergistic combos for chromothripsis tumors (AID 1671454);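 further: cells exposed for 96 h before readout; 0% = vehicle DMSO and 100% = killing by high DMSO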
Conditions: CRL2098 osteosarcoma cells, drug combinations, at 0.5 µM, stronger effect = higher value
With `O=c1[nH]cc(F)c(=O)[nH]1` the inhibition was -19.9% (inactive).
For `CCCCCCNC(=O)n1cc(F)c(=O)[nH]c1=O`, the inhibition was -23.4% (inactive) and -30.5% (inactive).
In the case of `Cn1cnc([N+](=O)[O-])c1Sc1ncnc2nc[nH]c12`, the inhibition is reported as -39.2% (inactive) and -50.5% (inactive).
With `CCn1cc(C(=O)O)c(=O)c2cc(F)c(N3CCN(C)CC3)cc21` the inhibition was -41.2% (inactive) and 7.78% (inactive).

Same assay, conditions: CRL2098 osteosarcoma cells, drug combinations, measured here: combination with BGB at IC20, at 0.5 µM, stronger effect = higher value
Compound `O=c1[nH]cc(F)c(=O)[nH]1` has an inhibition of -48.5%.
For `CCCCCCNC(=O)n1cc(F)c(=O)[nH]c1=O`, the inhibition was -16.8% and -6.28%.
With `Cn1cnc([N+](=O)[O-])c1Sc1ncnc2nc[nH]c12` the inhibition was -37.7% and -16.5%.
For `CCn1cc(C(=O)O)c(=O)c2cc(F)c(N3CCN(C)CC3)cc21`, the inhibition was -48.5% and 10.5%.

Same assay, conditions: CRL2098 osteosarcoma cells, drug combinations, measured here: combination with cisplatin at IC20, at 0.5 µM, stronger effect = higher value
`O=c1[nH]cc(F)c(=O)[nH]1` gave an inhibition of 13.5%.
In the case of `CCCCCCNC(=O)n1cc(F)c(=O)[nH]c1=O`, the inhibition is reported as -120% and -21%.
In the case of `Cn1cnc([N+](=O)[O-])c1Sc1ncnc2nc[nH]c12`, the inhibition is reported as -43.1% and -68.9%.
With `CCn1cc(C(=O)O)c(=O)c2cc(F)c(N3CCN(C)CC3)cc21` the inhibition was -57.7% and 40.3%.

Experiment: growth inhibition, single agents and combos, HD-MB03, cell-based, BGB or cisplatin IC20 combos, synergistic combos for chromothripsis tumors (AID 1671455; in the data active means inhibition above about 83%;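 further: 0% = vehicle DMSO and 100% = high DMSO as cytotoxic control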)
Conditions: HD-MB03 medulloblastoma cells, at 0.5 µM, stronger effect = higher value
For `O=c1[nH]cc(F)c(=O)[nH]1`, the inhibition was -10.4% (inactive).
In the case of `CCCCCCNC(=O)n1cc(F)c(=O)[nH]c1=O`, the inhibition is reported as -1.02% (inactive) and -7.18% (inactive).
For `Cn1cnc([N+](=O)[O-])c1Sc1ncnc2nc[nH]c12`, the inhibition was -1.96% (inactive) and 2.76% (inactive).
In the case of `CCn1cc(C(=O)O)c(=O)c2cc(F)c(N3CCN(C)CC3)cc21`, the inhibition is reported as -16.4% (inactive) and 1.14% (inactive).

Same assay, conditions: HD-MB03 medulloblastoma cells, measured here: combo with BGB at IC20, at 0.5 µM, stronger effect = higher value
`O=c1[nH]cc(F)c(=O)[nH]1` gave an inhibition of -12.3%.
In the case of `CCCCCCNC(=O)n1cc(F)c(=O)[nH]c1=O`, the inhibition is reported as -21.9% and -3.96%.
With `Cn1cnc([N+](=O)[O-])c1Sc1ncnc2nc[nH]c12` the inhibition was -3.82% and 4.08%.
In the case of `CCn1cc(C(=O)O)c(=O)c2cc(F)c(N3CCN(C)CC3)cc21`, the inhibition is reported as -17.4% and 6.49%.

Same assay, conditions: HD-MB03 medulloblastoma cells, measured here: combo with cisplatin at IC20, at 0.5 µM, stronger effect = higher value
For `O=c1[nH]cc(F)c(=O)[nH]1`, the inhibition was -6.42%.
For `CCCCCCNC(=O)n1cc(F)c(=O)[nH]c1=O`, the inhibition was 21% and -14.9%.
In the case of `Cn1cnc([N+](=O)[O-])c1Sc1ncnc2nc[nH]c12`, the inhibition is reported as -5.61% and 15.3%.
With `CCn1cc(C(=O)O)c(=O)c2cc(F)c(N3CCN(C)CC3)cc21` the inhibition was -24.9% and -8.23%.

Experiment: growth inhibition, single agents and combos, UWB1.289, cell-based, BGB or cisplatin combos, synergistic combos for chromothripsis tumors (AID 1671456);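 further: cells exposed to compound for four days; 0% = vehicle DMSO and 100% = killing by high DMSO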
Conditions: UWB1.289 ovarian carcinoma cells, at 0.5 µM, stronger effect = higher value
With `O=c1[nH]cc(F)c(=O)[nH]1` the inhibition was 0.81% (inactive).
In the case of `CCCCCCNC(=O)n1cc(F)c(=O)[nH]c1=O`, the inhibition is reported as 5.77% (inactive) and 18.7% (inactive).
In the case of `Cn1cnc([N+](=O)[O-])c1Sc1ncnc2nc[nH]c12`, the inhibition is reported as 39.3% (inactive) and 42.9% (inactive).
With `CCn1cc(C(=O)O)c(=O)c2cc(F)c(N3CCN(C)CC3)cc21` the inhibition was -8.81% (inactive) and 8.67% (inactive).
